Source: PubChem BioAssay (National Center for Advancing Translational Sciences (NCATS))
HPGD inh: inhibitors of human 15-hydroxyprostaglandin dehydrogenase (HPGD); Potency, µM, for the others: top-dose activity change, negative = inhibition, most hits filed as inhibitors; P15428; hit rate 4.3% among 150,000; purified HPGD, NADH fluorescence kinetic, PGE2 substrate; AID 894; active = well fitted inhibition curve with a large enough effect, not every such curve was filed as active; inconclusive = small, poorly fitted or top-dose-only effect, or another doubt; inactive = no such curve, though single readings can be large or run the other way; also: potency is read from the fitted curve at half-maximal effect
Target sequence (P15428 whole entry, looked up): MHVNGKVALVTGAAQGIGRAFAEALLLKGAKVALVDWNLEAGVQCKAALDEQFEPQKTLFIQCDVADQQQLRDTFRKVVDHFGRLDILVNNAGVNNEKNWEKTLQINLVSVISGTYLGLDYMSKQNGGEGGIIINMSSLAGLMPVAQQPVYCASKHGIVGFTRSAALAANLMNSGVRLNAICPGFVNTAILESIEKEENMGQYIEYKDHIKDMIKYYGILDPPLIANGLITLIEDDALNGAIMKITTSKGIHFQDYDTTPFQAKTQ
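20 nM HPGD preincubated 15 min at room temperature with compound in 50 mM Tris-HCl pH 8, 0.01% Tween 20. Started with 1 mM NAD+ and 30 uM prostaglandin E2; NADH fluorescence (360/450 nm) read 5 times over 30-s intervals, last minus first.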
IMPase Li cell: membrane-permeable IMPase blocker, potentiated with lithium | CHO-M1 cells, IP1 TR-FRET (IP-One), carbachol + lithium | Potency, µM (highest dose often 59.4 µM), inactives show at the top dose activity, negative = IMPase inhibition, actives largely listed as inhibitors | hit rate 0.35% among 210,000 | AID 1457;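 also: IP1 builds up when IMPase is blocked and the TR-FRET signal falls; potency is read from the fitted curve at half-maximal effect; plate controls were basal vehicle for no effect and high inhibitor control for full effect; nearly all actives have a fitted effect of over 50% in size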
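CHO cells stably expressing M1 receptor (2000/well, cultured 16–30 h) treated 30 min at 37C with compound plus low lithium. Cytosolic IP1 by TR-FRET (665/620 ratio and 620 channel) after 10 min lysis; AC50 by Hill fit.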
NPSR antag: neuropeptide S receptor (human) antagonism, cAMP | Q6W5P4 | hit rate 1% among 220,000 | Potency, µM (top dose mostly 38.3 µM), for inactives: at the top dose activity change, negative = inhibition, most hits filed as inhibitors | CHO-NPSR cells, cAMP TR-FRET, antagonist mode; also: potency is read from the fitted curve at half-maximal effect; nearly all actives have a fitted effect of over 50% in size
PNC assembly inh: perinucleolar compartment assembly inhibition. PC3M PTB-GFP, PNC prevalence imaging, 16 h; stronger effect = lower value. activity change (PNC), negative = inhibition, % at 10 µM. hit rate 3.1% among 140,000. AID 2417;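 active = readout at or below -70, meaning at least 70% loss of cells showing the perinucleolar compartment, a nuclear body marking cancer cells; inconclusive = readout between -30 and a set limit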;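 also: plate controls were DMSO wells for no effect and camptothecin positive control wells for full effect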
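PC3M cells stably expressing PTB-GFP, 750–1000 cells/well, treated 16 h at 37 °C with compound (23 nl of library stock), in duplicate. After paraformaldehyde fixation and Hoechst stain, imaged at 20x; PNC prevalence scored by image analysis.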
IMPase cell inh: IMPase inhibition in cells; inhibition (IP1 accumulation), % at 46.1 µM; AID 901; P97697; CHO-M1 cells, IP1 accumulation, HTRF TR-FRET ratio; 120,000 tested, under 10 active; active = well fitted curve in the direction sought with a large enough effect in the signal ratio, not every such curve was filed as active; inconclusive = small, poorly fitted or top-dose-only effect, or a change in a side signal; inactive = no such curve, though single readings can be large or run the other way; the % refers to the signal ratio;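 also: cells stimulated with carbachol in lithium chloride buffer; plate controls were DMSO basal wells for no effect and reference inhibitor wells for full effect; higher means more IMPase inhibition seen as more IP1 and lower FRET ratio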
Target sequence (P97697 whole entry, looked up): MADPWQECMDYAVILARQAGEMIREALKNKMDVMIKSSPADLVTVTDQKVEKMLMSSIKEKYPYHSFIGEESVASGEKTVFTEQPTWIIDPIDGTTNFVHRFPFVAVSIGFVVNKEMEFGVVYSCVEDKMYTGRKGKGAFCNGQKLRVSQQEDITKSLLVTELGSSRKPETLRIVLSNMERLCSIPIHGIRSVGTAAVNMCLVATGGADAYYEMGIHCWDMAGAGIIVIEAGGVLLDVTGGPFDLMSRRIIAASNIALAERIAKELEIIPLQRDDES
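Elevated IP1 in lysates lowers TR-FRET signal (665/620 ratio and 620 channel reported). Cells were CHO-M1, given carbachol (50 uM as added) plus 50mM LiCl, pH 7.4, 30 min, 37C; compounds titrated up to 46 uM; AC50 by Hill equation.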
ALDH1A1 block: inhibitors of human aldehyde dehydrogenase 1A1. Potency, µM (highest dose often 75.3 µM), for inactives: top-dose activity, negative = inhibition, actives largely listed as inhibitors. Purified ALDH1A1, NADH fluorescence, propionaldehyde substrate. P00352. hit rate 7.3% among 220,000; active = well fitted inhibition curve with a large enough effect, not every such curve was filed as active; inconclusive = small, poorly fitted or top-dose-only effect, or another doubt; inactive = no such curve, though single readings can be large or run the other way;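 also: potency is read from the fitted curve at half-maximal effect; plate controls were no enzyme wells and a reference inhibitor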
* marks the source's active call; other numbers are inactive results; u = inconclusive; x = no result given; [ ] = dose if it differs, or a comment. In the library only some 11% were active in any assay of this set; here they are far more common. Unless noted, calls follow the shape of the dose curve; as a rule, active = well fitted curve in the direction sought with a large enough effect; inconclusive = small, poorly fitted or top-dose-only effect, or another doubt; inactive = no such curve, though single readings can be large; an effect the other way counts as inactive or inconclusive. Unless noted, % is scaled to controls: 0 for no effect and ±100 for the full control effect.

SMILES	HPGD inh	IMPase Li cell	NPSR antag	PNC assembly inh	IMPase cell inh	ALDH1A1 block
Cc1ccc(S(=O)(=O)Nc2ccc(S(=O)(=O)N3CCCC3)cc2)cc1	-10.9%	-2.9%[38.3 µM]	-9.3%[46.1 µM]	u	5.4	0.562µM*
COc1ccc(Cl)cc1-c1n[nH]c(=S)n1C1CCCCC1	10µM*	0.9%[38.3 µM]	-19.5%[46.1 µM]	43.6	-10.6	5.1%
CC1CN(Cc2nc3c(c(=O)n(C)c(=O)n3C)n2CCCO)CC(C)O1 (configuration not stated)	-4.9%	-5.5%[38.3 µM]	-8.5%[46.1 µM]	2.7	-2.7	7.6%
COC(=O)c1sccc1NC(=S)N1CCN(c2cc(C)ccc2C)CC1	-7.9%	6.1%	-6.1%	19.2	x	1.4%
Cc1ccc(OCC(=O)N2CC3(C)CC2CC(C)(C)C3)cc1 (configuration not stated)	-13.0%	-0.4%	6.9%[46.1 µM]	-100.0*	-4.2	5.1%
O=C(NCc1ccccc1)C(c1ccc(O)cc1)N(C(=O)Cn1nnc(-c2cccs2)n1)c1ccc2c(c1)OCCO2 (configuration not stated)	-12.1%	2.7%	-14.1%[46.1 µM]	129.2	-3.5	-3.1%
COC(=O)C1CCN(S(=O)(=O)c2ccc(NC(C)=O)cc2)CC1	0.5%	41.4%[38.3 µM]	-11.3%[46.1 µM]	-27.7	6.0	5.9%
Cc1cc(C(=O)NCc2cccnc2)no1	-8.5%	-4.0%[38.3 µM]	-0.3%[46.1 µM]	45.0	4.5	4.9%
Cc1ccc2c(c1)[nH]c1c(N3CCN(Cc4ccccc4)CC3)ncnc12	u	36.8%[38.3 µM]	u	-12.1	2.3	u
Cc1ccc(N=Cc2sccc2C)cc1C	-0.1%	-2.5%	16.6%	0.9	x	-0.2%
O=C(c1ccco1)N1CCN(C(c2cccs2)c2nnnn2C2CCCC2)CC1 (configuration not stated)	0.8%	9.1%	-10.0%[46.1 µM]	5.2	4.7	u
CN(Cc1cccs1)C(=O)Cn1cnc2cc([N+](=O)[O-])ccc2c1=O	x	-4.2%	-13.3%	x	x	-8.1%
O=C(NCc1ccco1)C(=O)NCC1OCCCN1S(=O)(=O)c1ccccc1 (configuration not stated)	-15.7%	-2.3%	5.6%	-3.6	x	14.1µM*
CCOC(=O)c1sc(NC(=O)c2cc(-c3ccccc3)nc3ccccc23)c(C#N)c1C	15.8µM*	19.6%[38.3 µM]	2.8%[46.1 µM]	33.4	-0.6	3.16µM*
CN(CC(=O)Nc1ccc(F)c(F)c1F)c1cnccn1	-6.2%	-20.8%[38.3 µM]	-8.3%[46.1 µM]	-100.0*	-9.6	-6.8%
c1ccc(-c2nc3ccccc3o2)nc1	u	-7.4%[38.3 µM]	-12.7%[46.1 µM]	-16.2	-1.2	u
CCOc1ccc(NC(=O)/C(=C\c2ccc(OC(C)=O)c(OC)c2)NC(C)=O)cc1	-13.7%	7.2%	11.1%	-12.7	x	10µM*
O=[N+]([O-])c1ccc(N=Nc2ccc(O)cc2O)cc1	-19.3%	18.9%[38.3 µM]	10µM*	4.2	5.4	10µM*
c1ccc(Cn2nnnc2C(c2ccccn2)N2CCOCC2)cc1 (configuration not stated)	-0.8%	1.2%[38.3 µM]	-13.6%[46.1 µM]	26.7	4.4	5.1%
C#CCOCCOCCOCCNc1nc(N2CCN(C(=O)[C@H](C)n3cc(CCCN=C(N)N)nn3)CC2)nc(N2CCN(C(=O)[C@H](Cc3ccc(O)cc3)n3cc(CCO)nn3)CC2)n1	-6.4%	-2.8%	14.0%	17.1	x	-5.9%
COc1ccccc1N=Cc1nc(-c2ccccc2)oc1OC(C)=O	u	26.7%	-22.7%[46.1 µM]	u	6.4	7.08µM*
O=C1CC(c2ccc(F)cc2)Cc2nc(N3CCc4ccccc43)ncc21 (configuration not stated)	u	u	u	16.3	-4.0	u
Cc1ccnc(NC(=O)CN(C)S(=O)(=O)c2cccc3nsnc23)c1	-14.7%	-6.1%[38.3 µM]	-13.6%[46.1 µM]	64.0	7.4	-0.2%
Cc1ccc(-c2nnc(Nc3ccccc3O)c3ccccc23)cc1	x	x	x	x	7.0	x
COC(=O)c1c(N)n(-c2ccc(N3CCOCC3)cc2)c2nc3ccccc3nc12	-25.8%	10.4%[38.3 µM]	-14.3%[46.1 µM]	14.5	13.8	17.8µM*
Cc1ccc(O)c(C(=O)c2cnc3c(c2)COc2ccccc2-3)c1	12.6µM*	9.8%	-13.6%[46.1 µM]	u	7.8	u
COc1ccc(CC(=O)OCc2nnc(-c3ccccc3)o2)cc1	x	-5.5%	18.1%	x	x	4.9%
